PubChem BioAssay (NCI)
Several values for one entry are separate records, joined by “and”; a condition that tells them apart may be missing. Identical values can stand only once. About 79,000 compounds went through this panel and 15% of them were active in at least one assay; those are over-represented in the sample as a whole. Some structures have more than one record in an assay (separate samples or runs), and their calls can disagree. Activity calls are given as the source filed them. Rule as the data show it: active = growth inhibition above about 70%; inactive = the rest.

Tests used:
[1] = NCI Yeast Anticancer Drug Screen. Data for the wt1 strain (AID 149);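 also: 0% = growth of vehicle-treated wt1 cultures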; conditions: S. cerevisiae wt1 strain (SPY 50644) growth inhibition, stronger effect = higher value
Outline: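 Readout: yeast growth inhibition, normalised to vehicle controls, in the wt1 strain exposed to test compounds.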

[2] = NCI Yeast Anticancer Drug Screen. Data for the rad50EPP+ strain (AID 151);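 also: 0% = growth of vehicle-treated control cultures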; conditions: S. cerevisiae rad50 mutant strain, stronger effect = higher value
Outline: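 Exposing the rad50EPP+ strain to each compound, growth was compared with vehicle-only cultures to give inhibition.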

[3] = NCI Yeast Anticancer Drug Screen. Data for the mgt1 strain (AID 153); conditions: S. cerevisiae mgt1 mutant growth inhibition, stronger effect = higher value
Outline: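 Genetically defined yeast (mgt1) treated with compound; inhibition of growth expressed against vehicle-treated controls.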

[4] = NCI Yeast Anticancer Drug Screen. Data for the rad50 strain (AID 155);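 also: 0% = growth of vehicle-only cultures of the same strain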; conditions: S. cerevisiae rad50 strain growth inhibition, stronger effect = higher value
Outline: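 Compounds were tested on a yeast strain with an engineered DNA damage repair alteration; the reported value is growth inhibition normalised to vehicle treatment.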

[5] = NCI Yeast Anticancer Drug Screen. Data for the mec2-1 strain (AID 157); conditions: S. cerevisiae mec2-1 strain, stronger effect = higher value
Outline: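 Readout is yeast growth inhibition, normalised to vehicle-treated controls, in the mec2-1 strain exposed to compound.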

[6] = NCI Yeast Anticancer Drug Screen. Data for the rad14 strain (AID 159);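 also: 0% = growth of vehicle-treated control cultures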; conditions: S. cerevisiae rad14 strain growth inhibition, stronger effect = higher value
Outline: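 Compound-treated yeast with a defined DNA-repair lesion; growth inhibition normalised to vehicle-treated cultures.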

[7] = NCI Yeast Anticancer Drug Screen. Data for the sgs1 mgt1 strain (AID 161);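 also: 0% = growth of cultures given vehicle only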; conditions: S. cerevisiae sgs1 mgt1 strain, stronger effect = higher value
Outline: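 Growth of a repair-deficient yeast mutant was monitored after compound treatment and expressed as inhibition relative to vehicle-treated cultures.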

[8] = NCI Yeast Anticancer Drug Screen. Data for the CLN2oe strain (AID 163);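 also: 0% = growth of vehicle-only control cultures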; conditions: S. cerevisiae CLN2oe strain, stronger effect = higher value
Outline: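 Values reflect how much compound exposure reduced yeast growth, referenced to vehicle-exposed cells. Assay organism is a strain with a defined genetic change affecting cell-cycle control.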

[9] = NCI Yeast Anticancer Drug Screen. Data for the cln2 rad14 strain (AID 165);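 also: 0% = growth equal to vehicle treated cultures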; conditions: S. cerevisiae cln2 rad14 strain, stronger effect = higher value
Outline: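 Relative to vehicle controls, growth inhibition of compound-treated cln2 rad14 yeast was recorded.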

[10] = NCI Yeast Anticancer Drug Screen. Data for the bub3 strain (AID 167); conditions: S. cerevisiae bub3 mutant strain, stronger effect = higher value
Outline: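 Growth of a checkpoint-deficient yeast mutant is measured after compound exposure. Values represent inhibition relative to vehicle.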

[11] = NCI Yeast Anticancer Drug Screen. Data for the wt2 strain (AID 169);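 also: 0% = growth of vehicle-treated yeast cultures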; conditions: S. cerevisiae wt2 strain growth inhibition, stronger effect = higher value
Outline: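 Values express reduction in yeast growth under compound treatment, referenced to vehicle-treated cells.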

[12] = NCI Yeast Anticancer Drug Screen. Data for the mlh1 strain (AID 171);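 also: 0% = growth of vehicle-treated control cultures of the same strain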; conditions: S. cerevisiae mlh1 strain growth inhibition, stronger effect = higher value
Outline: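 Steps: expose the defined-mutant yeast strain to compound; expose a parallel culture to vehicle; measure growth; express compound effect as inhibition relative to the vehicle culture.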

[13] = NCI Yeast Anticancer Drug Screen. Data for the sgs1 strain (AID 173);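 also: 0% = growth of vehicle-only control cultures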; conditions: S. cerevisiae sgs1 mutant, stronger effect = higher value
Outline: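 Treat defined-mutant yeast with compound; measure growth; calculate inhibition relative to vehicle-treated cells.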

[14] = NCI Yeast Anticancer Drug Screen. Data for the mlh1 rad18 strain (AID 175); conditions: S. cerevisiae mlh1 rad18 strain growth inhibition, stronger effect = higher value
Outline: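 Test agents were incubated with a yeast strain of defined genotype (DNA damage repair defect). Inhibition of growth was derived by comparison with vehicle-exposed cultures.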

[15] = NCI Yeast Anticancer Drug Screen. Data for the rad18 strain (AID 177); conditions: S. cerevisiae rad18 mutant growth inhibition, stronger effect = higher value
Outline: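 A genetically defined yeast mutant impaired in DNA damage repair was treated with test compounds, then its growth was measured against cultures receiving vehicle alone.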

[16] = at 5.0 µM (retest, dose inferred, filed as 0.5)
[17] = at 50.0 µM (retest, dose inferred, filed as 5.0)

Measured: growth inhibition

COc1ccc(OC)c(/C=C/[N+](=O)[O-])c1
active: [1]; at 100.0 µM 71% | [2]; at 11.0 µM 74% | [2]; at 33.0 µM 86% | [2]; at 100.0 µM 99% | [3]; at 100.0 µM 100% | [4]; at 33.0 µM 86% | [4]; [17] 86% and 95% | [4]; at 50.0 µM 99.4% | [4]; at 100.0 µM 99% | [5]; at 50.0 µM 99.7% and 98.8% | [5]; at 100.0 µM 99% | [6]; at 100.0 µM 100% | [7]; at 50.0 µM 91.3% and 99% | [8]; at 100.0 µM 95% | [9]; at 50.0 µM 98.8% and 98.4% | [10]; at 50.0 µM 99% | [10]; at 100.0 µM 99% | [11]; at 100.0 µM 85% | [12]; at 100.0 µM 98% | [13]; at 100.0 µM 100% | [14]; at 50.0 µM 97.9% and 99.5% | [15]; at 100.0 µM 96%
inactive: [1]; at 1.2 µM -6% | [1]; at 3.7 µM -7% | [1]; at 11.0 µM -9% | [1]; at 33.0 µM 7% | [2]; at 1.2 µM 29% | [2]; at 3.7 µM 59% | [3]; at 1.2 µM 0% | [3]; at 3.7 µM -2% | [3]; at 11.0 µM 2% | [3]; at 33.0 µM 23% | [4]; at 1.2 µM 11% | [4]; at 3.7 µM 21% | [4]; [16] -83% and 19% | [4]; at 11.0 µM 48% | [5]; at 1.2 µM 1% | [5]; at 3.7 µM 2% | [5]; [16] -46% and 9% | [5]; at 11.0 µM 7% | [5]; at 33.0 µM 30% | [6]; at 1.2 µM 5% | [6]; at 3.7 µM 7% | [6]; at 11.0 µM 15% | [6]; at 33.0 µM 39% | [7]; [16] -53% and 12% | [7]; [17] 1% and 64% | [8]; at 1.2 µM 6% | [8]; at 3.7 µM 9% | [8]; at 11.0 µM 13% | [8]; at 33.0 µM 37% | [9]; [16] -60% and 2% | [10]; at 1.2 µM 0% | [10]; at 3.7 µM 6% | [10]; [16] -57% and 35% | [10]; at 11.0 µM 13% | [10]; at 33.0 µM 25% | [11]; at 1.2 µM 0% | [11]; at 3.7 µM -1% | [11]; at 11.0 µM -2% | [11]; at 33.0 µM 15% | [12]; at 1.2 µM 10% | [12]; at 3.7 µM -2% | [12]; at 11.0 µM 8% | [12]; at 33.0 µM 28% | [13]; at 1.2 µM -1% | [13]; at 3.7 µM 18% | [13]; at 11.0 µM 29% | [13]; at 33.0 µM 54% | [14]; [16] -114% and 37% | [15]; at 1.2 µM 5% | [15]; at 3.7 µM 13% | [15]; at 11.0 µM 20% | [15]; at 33.0 µM 49%
-38% (inactive) and 97% (active): [5]; [17]
-33% (inactive) and 79% (active): [10]; [17]
-53% (inactive) and 95% (active): [14]; [17]
-45% (inactive) and 76% (active): [9]; [17]
